# Source: the OligoGym collection
# Molecular target: CASP8
# Assay: pooled miR-30 sensor sort-seq; sequence = guide strand
# Conditions: shRNA
# Further: reference of the scale not given here.
row,Sequence,sensor-assay potency score (higher = more potent)
1,TAACCTGCCTAACTCCACGTGC,-0.566
2,TAGTTGATAGATAACAATCTGA,-0.246
3,TAATGATTTAAAATAATCCAAG,-1.15
4,TTCATAGTTCACTTCAGTCAGG,-0.715
5,TAGATTTGCTCTACTGTGCAGT,0.44
6,TAATAGATGATCGACCCTCCGC,-0.463
7,ATAGATAACAATCTGAATCATA,-0.657
8,TTGATTTGGGCACAGACTCTTT,-0.862

# Molecular target: CASQ1
# Assay: as above
# Conditions: shRNA
row,Sequence,sensor-assay potency score (higher = more potent)
1,TTCTTGAACACATTCTTGTAGT,0.249
2,TTCTTTGCCACCTTGCTGTCGA,0.0735
3,AACACATTCTTGTAGTTCTTTG,-0.85
4,TAGCCAATGAGTTTGATCTCAT,-0.312
5,TTGACAATCTCCTCTTCGCTAT,-0.427
6,TAATGCTCTGAGTCTTTGCTCT,-0.39
7,TTCACCTTCAATCAATTCCACA,-1.32
8,TCTCTAAGAACTCGAAACCATC,-1.47
9,TTGTAATGCTCTGAGTCTTTGC,-1.04
10,ATACTTCTTGAACACATTCTTG,-1.25
11,TTCATGGTAGAGGAGTGCCAGC,-1.44
12,TAGGACATCAAGCAGAAACTCC,-0.771
13,TACAGGATTAGAGAGAGTGGGG,-0.52
14,TTGTCTTCTAGGACTTGGGCTG,-0.338
15,ATGCTCTGAGTCTTTGCTCTTG,-1.26
16,TTGATCACACGGTCCACACCAT,-0.226
17,TTGTGAGGCCTTGTCATCCTCG,-0.34
18,TAGTTCTTTGCATTGACATTGA,-0.428
19,ATCCTTCTCAGAGTCTACCAGC,-1.1
20,TTCTCAGAGTCTACCAGCCCGA,-1.38
21,TTGAGAGTCTCTAAGAACTCGA,-0.0687
22,TACATTAACAAGTGATTGCTGA,0.512
23,TACTTCTTGAACACATTCTTGT,0.247

# Molecular target: CBL
# Assay: as above
# Conditions: shRNA
row,Sequence,sensor-assay potency score (higher = more potent)
1,ATGCACTTCATGTAGAGCCTGT,0.672
2,AAATTCTCCATAAACACCCTAA,-0.0479
3,TTGTTGTAGGATCACCATCCAG,-1.34
4,TTGGGTTCTGACACAACCGCAC,0.227
5,TATCTGAGAGAGTTCGGCGGGC,-0.0196
6,TTTCACTTCGTCATACGTCAAA,-0.674
7,TTATTGTGAGGGATTGTCTGGA,0.335
8,TTATACATTGCTTCATACGTAC,-0.141
9,TTCCTGAGCAAAGAGGACCAGG,-0.903
